About 83,000 compounds went through this panel and 20% of them were active in at least one assay; those are over-represented in the sample as a whole.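 Each cell line was grown in a 96-well plate and treated with one concentration of compound for 48 hours. Values below 10 were considered active.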 Activity calls are given as the source filed them.
What follows are compounds tested on MDA-MB-468 breast (assay: NCI-60 one-dose screen, 48 h (100 = growth as untreated, 0 = no growth, -100 = all killed)). Details: 10 µM unless noted.

Row | Compound | growth
1 | C=C1CC[C@@]2(C#N)[C@H]3[C@H](CC[C@@H]2C)[C@@H](C)C[C@@H](CC(C)(C)C#N)[C@H]13 | 59.7% (inactive)
2 | COC(=O)c1cc(-c2ccccc2)[nH]c1N/N=C/c1c(Cl)cccc1Cl | -7.8% (active)
3 | Cn1c(=O)c2[nH]c(CCCCC(=O)O)nc2n(C)c1=O | 121% (inactive)
4 | c1ccc2sc(SSN3CC4CCC(CC4)C3)nc2c1 | 122% (inactive)
5 | O=C(CSc1nc2ccc([N+](=O)[O-])cc2[nH]1)Nc1cccc(C(F)(F)F)c1 | -8.14% (active)
6 | COc1ccc(S(=O)(=O)n2cc(C3OC(c4cc(OC)c(OC)c(OC)c4)=NN3C(C)=O)c3ccccc32)cc1OC (stereo not given) | 105% (inactive)
7 | CCCCCCNc1nc(N2CCOCC2)c2[nH]c(NCCCCCC)nc2n1 | -76.7% (active)
8 | c1ccc(Sc2ncccn2)nc1 | 97% (inactive)
9 | O=C(c1ccccc1)c1ccco1 | 118% (inactive)
10 | COc1cc(/C=C2\C=C(c3ccc(F)cc3)N(Cc3ccccc3)C2=O)cc(OC)c1OC | 49.9% (inactive)
11 | Cc1nc2ccccc2c(/C=C/c2ccc(Cl)cc2)c1C(=O)/C=C/c1ccccc1 | 12.7% (inactive)
12 | CCOC(=O)C1(Cc2ccccc2)CCN(Cc2cccc(OC)c2O)CC1 | -9.39% (active)
13 | Cc1cc(N2CCOCC2)nc(N2CCOCC2)n1 | 94.6% (inactive)
14 | S=c1sc2ccccc2n1CN1CCCCC1 | 108% (inactive)
15 | CC(=O)c1c(C)[nH]c(-c2nc3ccc(N4CCN(C)CC4)cc3[nH]2)c1-c1ccc(OCC2CCOCC2)cc1 | 11.4% (inactive)
16 | Clc1ccc(Nc2ncc(Cc3cccc(Cl)c3Cl)s2)cc1 | 99.4% (inactive)
17 | O=C(/C=C/c1cn(-c2ccccc2)nc1-c1cccc(Nc2ccnc3cc(Cl)ccc23)c1)c1ccc2c(c1)OCO2 | 68.2% (inactive)
18 | CCN(CC)CCCC(C)Nc1cc(-c2ccc(C(F)(F)F)cc2)c(C#N)c2nc3ccccc3n12 (stereo not given) | -23.6% (active)
19 | CN1C(=O)N(C)C2Nn3c(s/c(=C\c4ccccc4)c3=O)=NC21 (stereo not given) | 95.4% (inactive)
20 | CCOC(=O)C1=C(c2ccccc2)N=C2SC=C(c3ccc(Cl)cc3)N2C1c1ccc(Br)cc1 (stereo not given) | 54.3% (inactive)

Row | Compound | growth
21 | O=C(/C=C/c1ccc(Cl)cc1)c1ccc(O)c(CN2CCN(c3cc4c(cc3F)c(=O)c(C(=O)O)cn4C3CC3)CC2)c1 | 40.9% (inactive)
22 | Cc1ccc(Sc2nnc(/N=C3\C(=O)Nc4ccccc43)s2)cc1 | 102% (inactive)
23 | Cc1ccc(C)c(/C=C2\CN(C(=O)OC(C)(C)C)C/C(=C\c3cc(C)ccc3C)C2=O)c1 | 57.3% (inactive)
24 | CC(=O)N(N=O)c1ccc([N+](=O)[O-])cc1Cl | 29.7% (inactive)
25 | COc1ccc(/C=C(/C(=O)N2CCNCC2)c2cc(OC)c(OC)c(OC)c2)cc1O | -4.45% (active)
26 | O=C(Cc1ccc(/C=C/C(=O)c2ncc[nH]2)cc1)Nc1ccc(S(F)(F)(F)(F)F)cc1 | 52.7% (inactive)
27 | COc1cccc(-c2nn(-c3ccccc3)cc2-c2ccnc(N3CCN(C(=O)Nc4ccc(F)cc4)CC3)c2)c1 | 51.6% (inactive)
28 | COc1c(B(O)O)cccc1-c1nc2ccc3n[nH]c(F)c3c2c2c1CCCC2 | 71.9% (inactive)
29 | CC(=O)Oc1ccc(Cl)cc1CN(C(C)=O)C1CCCCC1 | 101% (inactive)
30 | O=C(CSc1nnc(-c2ccc(Cl)c(Cl)c2)n1-c1ccccc1)Nc1ccc(C(=O)/C=C/c2ccc(Cl)cc2)cc1 | 98.4% (inactive)
31 | O=c1nc(Nc2ccc([N+](=O)[O-])cc2O)sc2ccccc12 | 34.3% (inactive)
32 | Cc1ccc(S(=O)(=O)Nc2cc(Sc3ccccc3)c(O)c3ccccc23)cc1 | -53.9% (active)
33 | O=C(O)c1ccc(-c2nn(-c3ccc(C(=O)O)cc3)cc2CNc2ccc(Br)cc2)cc1 | 114% (inactive)
34 | Nc1nc(=S)c2ncn(C3OC(COC(=O)c4ccc(Cl)cc4)C(OC(=O)c4ccc(Cl)cc4)C3OC(=O)c3ccc(Cl)cc3)c2[nH]1 (stereo not given) | 23.6% (inactive)
35 | COc1ccc(C(O)c2cc3c(N)c(C(=O)Nc4cccc(OC)c4)sc3nc2C)cc1 (stereo not given) | 5.65% (active)
36 | O=C(/C=C/c1c[nH]c2ccccc12)c1ccc(O)c(CN2CCN(c3ccc(F)cc3)CC2)c1 | 97.4% (inactive)
37 | CO[C@H]1/C=C/O[C@@]2(C)Oc3c(C)c(O)c4c(O)c(c5c(nc6cc(C)ccn65)c4c3C2=O)NC(=O)/C(C)=C\C=C\[C@H](C)[C@H](O)[C@@H](C)C(O)[C@@H](C)[C@H](OC(C)=O)[C@@H]1C (stereo not given in full) | 105% (inactive)
38 | NS(=O)(=O)c1ccc(CCn2c(SCC(=O)N/N=C/c3ccccc3O)nc3ccccc3c2=O)cc1 | 59.1% (inactive)
39 | NCCCNc1nc2ccccc2c2c(=O)c3cc(F)ccc3sc12 | 1.26% (active)
40 | COC1CC2CCC(C)C(O)(O2)C(=O)C(=O)N2CCCCC2C(=O)OC(C(C)CC2CCC(O)C(OC)C2)CC(=O)C(C)C=C(C)C(O)C(OC)C(=O)C(C)CC(C)/C=C/C=C/C=C1C (stereo not given) | 23.3% (inactive)

Reference: PubChem BioAssay (NCI)
